Data published in PubChem BioAssay (EPA / NIEHS).
Active and inactive are the calls of the source. The calls were made as follows: active = hit-call score of the fitted dose curve at least 0.9, where 1 is the maximum; inactive = score below 0.9.

Experiments:
[1] = ATG_CRE_CIS: Attagene CIS-FACTORIAL HepG2 Assay for human cAMP Responsive Element (CRE) binding protein 3 (AID 2282926); conditions: HepG2 CRE cis-reporter, Attagene multiplexed mRNA; actives raise or lower the signal
How it was run: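 We dosed HepG2 cells bearing multiple cis-promoter reporter units for 24 h and measured reporter mRNA by RT-PCR with capillary electrophoresis detection. Bidirectional concentration-response fitting used DMSO as negative control.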

[2] = ATG_CMV_CIS: Attagene CIS-FACTORIAL HepG2 Assay for human CMV (Internal Marker) (AID 2282928); conditions: HepG2 CMV promoter reporter, transcription factor profiling; actives raise or lower the signal;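 also: endpoint acts as a background internal control marker rather than a target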
How it was run: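 HepG2 cells transiently transfected with multiple cis-regulated reporter units; 24 h compound exposure. Reporter mRNA quantified by RT-PCR, 6-FAM primer-extension labeling, HpaI digestion and capillary electrophoresis; bidirectional fitting against DMSO baseline.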

[3] = ATG_DR4_LXR_CIS: Attagene CIS-FACTORIAL HepG2 Assay for human Liver X Receptor (LXR), DR4 submotif (AID 2282929); conditions: HepG2 Attagene DR4 cis-reporter, mRNA transcription; actives raise or lower the signal
How it was run: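 HepG2, transient MRTU transfection, cis-element (DR4) promoter; 24 h compound exposure; total RNA → oligo(dT) RT → PCR → 6-FAM primer extension → HpaI cut → CE. Gain/loss vs DMSO, bidirectional fit.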

[4] = target: Aryl hydrocarbon receptor (Homo sapiens) (UniProt P35869); assay: ATG_Ahr_CIS: Attagene CIS-FACTORIAL HepG2 Assay for human Aryl Hydrocarbon Receptor (Ahr) (AID 2282930); conditions: HepG2 AhR cis-factorial reporter transcription; actives raise or lower the signal
Chain of Aryl hydrocarbon receptor (Homo sapiens) (P35869 whole entry, looked up): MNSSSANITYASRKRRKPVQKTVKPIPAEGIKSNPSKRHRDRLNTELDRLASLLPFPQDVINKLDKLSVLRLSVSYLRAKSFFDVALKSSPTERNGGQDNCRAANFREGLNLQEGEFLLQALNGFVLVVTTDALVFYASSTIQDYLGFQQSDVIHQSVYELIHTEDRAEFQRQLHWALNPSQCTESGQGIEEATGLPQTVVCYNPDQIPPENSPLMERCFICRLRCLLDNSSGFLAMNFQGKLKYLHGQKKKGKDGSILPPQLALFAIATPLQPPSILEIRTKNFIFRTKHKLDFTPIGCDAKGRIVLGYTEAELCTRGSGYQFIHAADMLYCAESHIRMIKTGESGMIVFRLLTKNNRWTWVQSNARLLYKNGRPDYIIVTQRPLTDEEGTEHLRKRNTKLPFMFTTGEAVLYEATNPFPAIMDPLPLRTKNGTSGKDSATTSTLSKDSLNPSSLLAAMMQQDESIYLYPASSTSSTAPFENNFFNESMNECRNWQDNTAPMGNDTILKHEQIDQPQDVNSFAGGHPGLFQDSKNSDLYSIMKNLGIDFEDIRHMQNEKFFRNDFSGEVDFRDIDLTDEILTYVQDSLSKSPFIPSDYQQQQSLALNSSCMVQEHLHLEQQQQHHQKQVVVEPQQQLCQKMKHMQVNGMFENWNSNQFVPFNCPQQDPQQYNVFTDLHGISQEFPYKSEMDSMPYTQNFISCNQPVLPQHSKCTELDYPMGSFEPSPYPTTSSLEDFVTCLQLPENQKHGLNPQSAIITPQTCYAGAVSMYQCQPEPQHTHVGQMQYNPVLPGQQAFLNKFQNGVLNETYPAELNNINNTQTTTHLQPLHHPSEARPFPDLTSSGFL
How it was run: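 Endogenous factor activity is tracked through cis-promoter reporter units transfected into HepG2 cells. Transcript levels at 24 h are read by fluorescent RT-PCR and capillary electrophoresis, with activity in either direction scored relative to DMSO.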

[5] = ATG_AP_1_CIS: Attagene CIS-FACTORIAL HepG2 Assay for human Activator Protein 1 (AP-1) (AID 2282931); conditions: HepG2 Attagene cis-factorial AP-1 reporter mRNA; actives raise or lower the signal
How it was run: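 Transient MRTU transfection of HepG2 → 24 h chemical treatment → RNA isolation, RT-PCR, 6-FAM labelling, HpaI digest → capillary electrophoresis. Fit: bidirectional, DMSO negative control.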

[6] = ATG_AP_2_CIS: Attagene CIS-FACTORIAL HepG2 Assay for human Activator Protein 2 (AP-2) (AID 2282932); conditions: HepG2 AP-2 cis-reporter, Attagene transcription factor profiling; actives raise or lower the signal
How it was run: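 Multiplexed mRNA reporter assay in HepG2: cis-regulated units report endogenous factor activity after 24 h treatment. Fluorescence from capillary electrophoresis of RT-PCR products gives the signal, with DMSO as baseline.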

[7] = ATG_BRE_CIS: Attagene CIS-FACTORIAL HepG2 Assay for human Bone Morphogenetic Protein (BMP) Response Element (BRE) (AID 2282933); conditions: HepG2 BMP response element reporter, Attagene transcription factor profiling; actives raise or lower the signal
How it was run: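 Endogenous transcription factor activity read in transiently transfected HepG2 cells after 24 h chemical exposure. Bidirectional curve fitting against DMSO; readout is reporter transcript level by RT-PCR with capillary electrophoresis of labelled products.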

[8] = target: Retinoic acid receptor alpha (Homo sapiens) (UniProt P10276); assay: ATG_DR5_RAR_CIS: Attagene CIS-FACTORIAL HepG2 Assay for human Retinoic Acid Receptor Alpha (RARE), DR5 submotif (AID 2282934); conditions: HepG2 Attagene cis-factorial RARE DR5 reporter, mRNA; actives raise or lower the signal;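 as to AC50: reporter responds to endogenous RAR alpha beta and gamma in HepG2 not RARA alone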
Chain of Retinoic acid receptor alpha (Homo sapiens) (P10276 whole entry, looked up): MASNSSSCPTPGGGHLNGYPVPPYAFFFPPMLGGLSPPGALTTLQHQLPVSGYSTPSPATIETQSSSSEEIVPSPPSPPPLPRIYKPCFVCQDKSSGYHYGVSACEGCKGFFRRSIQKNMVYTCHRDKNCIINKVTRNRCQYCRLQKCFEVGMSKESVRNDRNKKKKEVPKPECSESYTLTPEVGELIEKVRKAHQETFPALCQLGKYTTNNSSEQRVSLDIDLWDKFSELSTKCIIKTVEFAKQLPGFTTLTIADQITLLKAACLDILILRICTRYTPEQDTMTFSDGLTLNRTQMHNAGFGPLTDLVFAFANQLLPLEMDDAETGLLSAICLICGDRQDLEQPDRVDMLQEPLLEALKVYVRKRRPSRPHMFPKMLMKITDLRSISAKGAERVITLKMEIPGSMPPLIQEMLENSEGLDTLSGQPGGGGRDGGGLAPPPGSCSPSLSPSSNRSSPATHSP
How it was run: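 After 24 h of chemical exposure, transiently transfected HepG2 cells were lysed for total RNA; the DR5-regulated reporter transcript was quantified via RT-PCR and capillary electrophoresis, with activity fitted bidirectionally against DMSO.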

[9] = ATG_E_Box_CIS: Attagene CIS-FACTORIAL HepG2 Assay for human Enhancer Box (E-box) (AID 2282936); conditions: HepG2 E-box cis-reporter transcription, actives raise or lower the signal
How it was run: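 First, HepG2 cells receive multiple cis-regulated reporter constructs by transient transfection. Next, chemicals are applied for 24 h. Finally, reporter mRNA is quantified via RT-PCR and capillary electrophoresis, with DMSO as baseline.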

[10] = ATG_M_61_CIS: Attagene CIS-FACTORIAL HepG2 Assay for M61 Transcription Factor (Internal Marker) (AID 2282937); conditions: HepG2 Attagene CIS-FACTORIAL M61 internal marker reporter; actives raise or lower the signal
How it was run: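 Human liver HepG2, transient MRTU transfection (cis promoter elements), 24 h compound. Total RNA → oligo(dT) RT → PCR → FAM label → HpaI → CE. Internal background marker; bidirectional fitting, DMSO = baseline.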

[11] = ATG_EGR_CIS: Attagene CIS-FACTORIAL HepG2 Assay for human Early Growth Response 1 (EGR1) (AID 2282938); conditions: HepG2 Attagene CIS-FACTORIAL EGR reporter mRNA; actives raise or lower the signal
How it was run: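 Transient transfection of human HepG2 with multiple cis-regulated reporter units, chemical exposure 24 h, total RNA isolated. Reverse transcription, PCR, fluorescent labelling and capillary electrophoresis quantify reporter transcripts; activity fitted bidirectionally against DMSO.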

[12] = ATG_M_19_CIS: Attagene CIS-FACTORIAL HepG2 Assay for M19 Transcription Factor (Internal Marker) (AID 2282939); conditions: HepG2 Attagene CIS-FACTORIAL M19 internal marker reporter; actives raise or lower the signal
How it was run: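 Internal marker readout, fitted in both directions against DMSO, from HepG2 cells carrying transfected cis-element reporter constructs; RT-PCR and capillary electrophoresis of reporter mRNA after 24 h exposure.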

[13] = ATG_ERE_CIS: Attagene CIS-FACTORIAL HepG2 Assay for Estrogen Response Element (ERE) (AID 2282940); conditions: HepG2 ERE cis-reporter, Attagene RNA transcript; actives raise or lower the signal
How it was run: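 After 24 h compound treatment, RNA from transfected HepG2 cells was reverse-transcribed, reporter cDNA PCR-amplified, FAM-labelled, HpaI-cut and resolved by capillary electrophoresis. ERE-driven cis reporter transcripts reflect endogenous factors; gain or loss scored against DMSO.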

[14] = ATG_Ets_CIS: Attagene CIS-FACTORIAL HepG2 Assay for human Erythroblast Transformation Specific (ETS) (AID 2282941); conditions: HepG2 ETS cis-reporter transcription, actives raise or lower the signal
How it was run: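 HepG2 cells transiently transfected with cis-promoter reporter transcription units were dosed for 24 h; reporter mRNA was measured by RT-PCR, 6-FAM primer extension, HpaI digestion and capillary electrophoresis, with bidirectional fitting against DMSO baseline.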

[15] = target: Hepatocyte nuclear factor 3-beta (Homo sapiens) (UniProt Q9Y261); assay: ATG_FoxA2_CIS: Attagene CIS-FACTORIAL HepG2 Assay for human Forkhead box A2 (FOXA2) (AID 2282942); conditions: HepG2 cis-reporter transcription factor activity, 24 h; actives raise or lower the signal
Chain of Hepatocyte nuclear factor 3-beta (Homo sapiens) (Q9Y261 whole entry, looked up): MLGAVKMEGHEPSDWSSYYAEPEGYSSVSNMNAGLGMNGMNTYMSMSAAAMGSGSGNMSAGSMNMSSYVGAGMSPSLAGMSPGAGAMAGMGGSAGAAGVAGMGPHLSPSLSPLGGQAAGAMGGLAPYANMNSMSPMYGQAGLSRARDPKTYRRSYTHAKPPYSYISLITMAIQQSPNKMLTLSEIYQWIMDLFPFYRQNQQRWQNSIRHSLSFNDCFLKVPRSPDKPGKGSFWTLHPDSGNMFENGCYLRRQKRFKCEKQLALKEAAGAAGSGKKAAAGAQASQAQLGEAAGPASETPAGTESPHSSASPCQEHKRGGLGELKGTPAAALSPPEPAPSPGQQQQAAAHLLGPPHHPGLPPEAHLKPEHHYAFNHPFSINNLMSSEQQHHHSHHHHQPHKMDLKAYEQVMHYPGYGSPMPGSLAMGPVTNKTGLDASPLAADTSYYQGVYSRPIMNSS
How it was run: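 Transient MRTU transfection of HepG2 liver cells; 24 h treatment; total RNA → oligo(dT) RT → PCR → FAM primer extension → HpaI cut → CE. Bidirectional fit vs DMSO.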

[16] = ATG_FoxO_CIS: Attagene CIS-FACTORIAL HepG2 Assay for human Forkhead box O (FoxO) (AID 2282943); conditions: HepG2 Attagene cis-reporter, FoxO element, mRNA; actives raise or lower the signal
How it was run: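 Transfected HepG2 reporter cells exposed to test chemical for 24 h; reporter RNA measured by reverse transcription, PCR and fluorescent capillary electrophoresis; curves fitted for increases and decreases against DMSO.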

[17] = ATG_GATA_CIS: Attagene CIS-FACTORIAL HepG2 Assay for human GATA Binding Protein (AID 2282944); conditions: HepG2 GATA cis-element reporter, Attagene multiplex mRNA; actives raise or lower the signal
How it was run: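 Reporter transcripts from a GATA cis-regulated unit, among multiplexed reporters in transfected HepG2 cells, were measured by RT-PCR with capillary electrophoresis after 24 h dosing. Induction or loss scored relative to DMSO.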

[18] = target: Transcription factor E2F1 (Homo sapiens) (UniProt Q01094); assay: ATG_E2F_CIS: Attagene CIS-FACTORIAL HepG2 Assay for human E2F Transcription Factor 1 (AID 2282935); conditions: HepG2 Attagene cis-reporter, E2F reporter RNA transcripts; actives raise or lower the signal
Chain of Transcription factor E2F1 (Homo sapiens) (Q01094 whole entry, looked up): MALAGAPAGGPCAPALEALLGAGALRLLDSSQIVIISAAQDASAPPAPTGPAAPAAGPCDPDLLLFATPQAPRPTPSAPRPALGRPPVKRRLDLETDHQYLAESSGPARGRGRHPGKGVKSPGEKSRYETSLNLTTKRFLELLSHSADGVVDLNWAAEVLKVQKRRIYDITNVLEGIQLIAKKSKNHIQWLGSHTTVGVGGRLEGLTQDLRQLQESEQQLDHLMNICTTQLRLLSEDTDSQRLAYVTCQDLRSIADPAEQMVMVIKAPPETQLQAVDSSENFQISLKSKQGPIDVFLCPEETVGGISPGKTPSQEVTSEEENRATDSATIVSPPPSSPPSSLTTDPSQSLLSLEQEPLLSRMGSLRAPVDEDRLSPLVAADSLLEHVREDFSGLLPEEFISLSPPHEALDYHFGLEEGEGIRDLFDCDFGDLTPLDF
How it was run: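 Measures reporter transcript levels via RT-PCR with capillary electrophoresis detection in HepG2 cells harboring cis-regulated reporter units; 24 h post-dose; bidirectional curve fitting with DMSO as baseline.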

[19] = target: CCAAT/enhancer-binding protein beta (Homo sapiens) (UniProt P17676); assay: ATG_C_EBP_CIS: Attagene CIS-FACTORIAL HepG2 Assay for human CCAAT/Enhancer Binding Protein (C/EBP) beta (AID 2282927); conditions: HepG2 Attagene cis-factorial transcription factor reporter; actives raise or lower the signal
Chain of CCAAT/enhancer-binding protein beta (Homo sapiens) (P17676 whole entry, looked up): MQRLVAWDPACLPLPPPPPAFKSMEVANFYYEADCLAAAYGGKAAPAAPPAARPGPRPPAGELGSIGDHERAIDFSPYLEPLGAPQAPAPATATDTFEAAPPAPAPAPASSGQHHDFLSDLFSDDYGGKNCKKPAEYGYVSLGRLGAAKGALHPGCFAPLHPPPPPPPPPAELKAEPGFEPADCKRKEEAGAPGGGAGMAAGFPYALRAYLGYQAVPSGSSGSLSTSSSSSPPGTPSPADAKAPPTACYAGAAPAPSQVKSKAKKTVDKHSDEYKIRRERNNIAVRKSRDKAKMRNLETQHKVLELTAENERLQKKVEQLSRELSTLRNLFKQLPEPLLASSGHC
How it was run: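 HepG2, transient MRTU transfection, 24 h treatment. RT-PCR plus CE fluorescence; DMSO negative control, bidirectional fit.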

Measured: AC50

Cc1cc(O)c2c(c1)C(=O)c1cc(O)cc(O)c1C2=O
inactive: [2] | [5] | [6] | [9] | [10] | [11] | [12] | [15] | [17]
active: [1] 8.7 µM | [3] 44.8 µM | [4] 25.3 µM | [7] 9.2 µM | [8] 17.6 µM | [13] 0.602 µM | [14] 19.3 µM | [16] 26.2 µM

CCCCCCOc1ccc(O)cc1
active: [2] 33.4 µM | [13] 2.79 µM
inactive: [1] | [4] | [6] | [7] | [18] | [9] | [10] | [11] | [12] | [14] | [15] | [16] | [17]

CCCCCCCCCO
inactive: [1] | [2] | [3] | [4] | [5] | [6] | [7] | [18] | [9] | [10] | [11] | [12] | [13] | [14] | [15] | [16] | [17]

CC(=O)N(C)C
inactive: [19] | [2] | [3] | [4] | [6] | [7] | [8] | [9] | [10] | [11] | [12] | [13] | [14] | [15] | [16] | [17]

CCCCC1CCCCC(=O)O1 (stereo not given)
inactive: [1] | [4] | [5] | [6] | [7] | [18] | [9] | [10] | [11] | [12] | [13] | [14] | [15] | [16] | [17]

COC(=O)C(C)Oc1ccc(Oc2ncc(C(F)(F)F)cc2Cl)cc1 (stereo not given)
inactive: [1] | [2] | [3] | [5] | [6] | [18] | [10] | [12] | [13] | [14] | [15] | [16] | [17]
active: [4] 3.09 µM | [7] 149 µM | [9] 180 µM | [11] 76.1 µM

c1coc(CNc2ncnc3nc[nH]c23)c1
inactive: [1] | [3] | [4] | [5] | [6] | [9] | [10] | [11] | [12] | [13] | [15] | [16] | [17]
